In the supplement of paper PMC7156485:
± gives the standard deviation of the averaged measurements.

These compounds were tested on HCC1569 (assay: cell number relative to DMSO (% of DMSO); higher = more cells (less growth inhibition / toxicity)). Details: concentration: 10 µM; 24 h.
How it was run: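 Cell number or H1.0 nuclear intensity appears as percent of the plate control, based on the median of replicates. Measurements came from HCC1569 and TDF cells exposed in triplicate to compounds at 10 µM for 24 h at 37 °C, then imaged in six fields per well at ×10. Positional effects were smoothed out of HCC1569 values.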
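Note: TDF denotes transformed human dermal fibroblasts of mesenchymal origin.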

Row | Structure (SMILES) | cell number
1 | CCCCCCCCCCCCCCCCCCc1ccc(C(=O)/C=C/C(=O)O)cc1 [(2E)-4-(4-octadecylphenyl)-4-oxo-2-butenoic acid] | 100
2 | CCCCCCCCCCCCCCCC(=O)OC(CC(=O)O)C[N+](C)(C)C.[Cl-] (racemic) [Palmitoyl-DL-Carnitine chloride] | 94.9
3 | Nc1[nH]nc2nnc(-c3c(-c4ccccc4)nn4ccccc34)cc12 | 94.2
4 | COC1C=COC2(C)Oc3c(C)c(O)c4c(O)c(cc([O-])c4c3C2=O)NC(=O)C(C)=CC=CC(C)C(O)C(C)C(O)C(C)C(OC(C)=O)C1C.[Na+] (stereo not given) | 103
5 | CN1CCN(c2ccc3c(c2)NC(=C2C(=O)N=c4cccc(F)c4=C2N)N3)CC1 | 81.3
6 | O=c1c(O)c(-c2ccccc2)oc2cc(O)cc(O)c12 [Galangine] | 98.1
7 | CCOC(=O)C(CCc1ccccc1)NC(C)C(=O)N1C(C(=O)O)CC2CCCC21 (stereo not given) [Ramipril] | 105
8 | CN(C)C1C(=O)C(C(N)=O)=C(O)C2(O)C(=O)C3=C(O)c4c(O)ccc(Cl)c4C(O)C3CC12.Cl (stereo not given) [Demeclocycline hydrochloride] | 96.2
9 | Cc1nc2ccccn2c(=O)c1CCN1CCC(C(=O)c2ccc(F)cc2)CC1 [Pirenperone] | 99.5
10 | CCN1CCN(C(=O)NC(C(=O)NC2C(=O)N3C(C(=O)O)=C(CSc4nnnn4C)CSC23)c2ccc(O)cc2)C(=O)C1=O (stereo not given) [Cefoperazone acid] | 100
11 | CC1CNCCN1S(=O)(=O)c1cccc2cnccc12.Cl.Cl (stereo not given) | 101
12 | COc1ccc(C=Cc2cc(OC)cc(=O)o2)cc1 [Yangonin] | 98.9
13 | N#Cc1cccc(-c2c[nH]c3ncnc(N4CCOCC4)c23)c1 [3-(4-morpholino-7H-pyrrolo[2,3-d]pyrimidin-5-yl)benzonitrile] | 107
14 | O=C(O)CCC(C(=O)O)N1C(=O)c2ccccc2C1=O [L-Glutamic acid, N-phthaloyl-] | 101
15 | CCCCCCCCCCCCCC=CC(O)C(CO)NCCCCCCCC (stereo not given) [C8 Ceramine] | 105
16 | Nc1ncnc2c1cnn2-c1ccccc1 | 103
17 | CC(NC(=O)C(C#N)=Cc1ccc(O)c(O)c1)c1ccccc1 (stereo not given) [Tyrphostin AG 527] | 91.2
18 | O=C1CC(c2ccc(O)c(O)c2)Oc2c1ccc(OC1OC(CO)C(O)C(O)C1O)c2O (stereo not given) [Flavanomarein] | 102
19 | COC(=O)C1C(O)CCC2CN3CCc4c([nH]c5ccccc45)C3CC21.Cl (stereo not given) [Rauwolscine hydrochloride] | 99.9
20 | NC1CCN(c2nc3c(cc2F)c(=O)c(C(=O)O)cn3-c2ccc(F)cc2F)C1 (stereo not given) [Tosufloxacin] | 106

Row | Structure (SMILES) | cell number
21 | N#CC(=Cc1ccc(O)c(O)c1)C(=O)Nc1ccccc1 [Tyrphostin AG 494] | 87.1
22 | CC(C)(C)c1ccc(C(O)CCCN2CCC(C(O)(c3ccccc3)c3ccccc3)CC2)cc1 (stereo not given) [Terfenadine] | 92.7 ± 3.6
23 | CCCCCCCCCCCC=CCCCCCC(=O)O [7(Z)-Nonadecenoic acid] | 97.8
24 | O=C(O)CCC(=O)c1ccc(-c2ccccc2)cc1 [Fenbufen] | 101
25 | Cl.O.O=C(O)CN(CCN(CC(=O)O)Cc1ccccc1O)Cc1ccccc1O | 105
26 | C#CC1(O)CCC2C3C(C)CC4=C(CCC(=O)C4)C3CCC21C (stereo not given) [Tibolone] | 100
27 | Nc1nc(=O)c2ncn(CCC(CO)CO)c2[nH]1 [Penciclovir] | 103
28 | CCOc1cc2ncc(C#N)c(Nc3ccc(F)c(Cl)c3)c2cc1NC(=O)/C=C/CN(C)C | 43.6
29 | O=C(OC1Cc2c(O)cc(O)cc2OC1c1cc(O)c(O)c(O)c1)c1cc(O)c(O)c(O)c1 (stereo not given) [Epigallocatechin gallate] | 105
30 | Cn1c(=O)c2[nH]cnc2n(C)c1=O [Aminophylline] | 103
31 | O=C1C(=O)c2ccccc2C(O)=C1C1CCC(c2ccc(Cl)cc2)CC1 (stereo not given) [Atovaquone] | 100
32 | CCCCN1CCCCC1C(=O)Nc1c(C)cccc1C (stereo not given) [Bupivacaine] | 97.9
33 | COc1cc2ncnc(Nc3ccc(F)c(Cl)c3)c2cc1OCCCN1CCOCC1 | 80.2
34 | O=C(Nc1cccc(-c2ccccc2)c1)OC1CCCCC1 [cyclohexyl [1,1'-biphenyl]-3-ylcarbamate] | 105
35 | CCCCCN(CCCCC)C(=O)C(CCC(=O)O)NC(=O)c1ccc(Cl)c(Cl)c1 (stereo not given) [Lorglumide] | 100
36 | COc1ccccc1N1CCN(CCN(C(=O)c2ccc(F)cc2)c2ccccn2)CC1.Cl.Cl [p-MPPF dihydrochloride] | 99.7
37 | Cc1cc(C(C)(C)C)cc(C)c1CC1=NCCN1.Cl [Xylometazoline hydrochloride] | 97.5
38 | CC(C)(C)c1ccc(S(=O)(=O)C=CC#N)cc1 | 50.3
39 | CC1OC(OC2C(Oc3cc(O)c4c(c3)OC(c3ccc(O)cc3)CC4=O)OC(CO)C(O)C2O)C(O)C(O)C1O (stereo not given) [Naringin] | 103
40 | CCCCCC=CCC=CC=CC=CC(SCC(NC(=O)CCC(N)C(=O)O)C(=O)NCC(=O)O)C(O)CCCC(=O)O (stereo not given) [Leukotriene C4] | 99.8
